Screening results (PubChem BioAssay)
Insulin prom up: MIN6 insulin promoter up-regulation | MIN6 insulin promoter-GFP reporter, high-content imaging; stronger effect = higher value | z-score at 5 µM | hit rate 0.3% among 190,000 | AID 1625;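 active = z-score above 3 at 5 µM with at least 500 cells counted in the well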
L major viab: reduces viability of Leishmania major promastigotes; resazurin fluorescence viability; inhibition, % at 10 µM; hit rate 9% among 200,000; AID 1063; in the data active = inhibition above about 50%;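 also: promastigotes grown with compound for 44 hours at 28 °C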
Autophagy mod: autophagy modulation, high-content screen. MEF GFP-LC3 puncta imaging; test concentration mostly 10 µM. calls only at 10 µM (by protocol). hit rate 0.98% among 190,000;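 active = percentage of spot-positive cells more than 3 SD above its plate mean, without a fluorescence outlier flag or 80% toxicity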;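 also: spot-positive cell cutoff set from DMSO-treated cells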
INS promoter inh: TRM-6 insulin promoter activity inhibition; TRM-6 cells (human fetal islet line), insulin promoter-eGFP reporter, imaging; reporter expression induced with tamoxifen; inhibition, % at 2 µM; hit rate 0.9% among 130,000; AID 1273;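 active = inhibition above the mean plus 3 SD, with well images judged a real hit on visual review, cut at about 60% in these data, passing the limit was not always enough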
WT yeast gro inh: growth inhibition of WT yeast, mitochondrial fusion screen; mitochondrial fusion phenotypic screen, WT strain; inhibition, % at 10 µM; hit rate 2.1% among 190,000; AID 1362; in the data active = inhibition above about 58%; tested in S. cerevisiae
* hit, by the source's call; i = inactive; x = not tested or not shown; + = active, no number. Shown are actives, neighbours in structure and some others; about 11% of the full set was active somewhere.

SMILES | Insulin prom up | L major viab | Autophagy mod | INS promoter inh | WT yeast gro inh
CCOC(=O)Cn1c(=O)oc2cc(S(=O)(=O)NCCc3ccc(OCC)c(OCC)c3)ccc21 | -0.9 | 5 | i | x | -19
Cc1ccc(S(=O)(=O)n2c3ccc(F)cc3c3nc(C)sc32)cc1 | -0.04 | 3 | i | x | 78*
O=C(C(Cc1ccc(Cl)cc1)NS(=O)(=O)c1ccccc1)N1CC[C@@]2(O)CCCC[C@H]2C1 (stereo partly specified) | 1.6 | 51* | i | -24 | 16
Cc1cc(C(=O)N/N=C/c2cc(Br)ccc2OC(=O)c2ccccc2Cl)n[nH]1 | -0.47 | 98* | i | x | -3
COc1ccccc1Cn1[nH]nnc1=S | 0.25 | x | x | x | x
Cc1ccc(C(=O)Nc2ccc(Br)cc2)cc1S(=O)(=O)Nc1ccccn1 | 0.02 | -6 | i | x | 3
CCCNC(=O)c1nnsc1S(=O)(=O)c1ccc(Cl)cc1 | 0.75 | 18 | i | i | 85
CCC1(c2ccccc2)NC(=S)N(c2ccc(C)c(C)c2)N1 (stereo unspecified) | -0.03 | 12 | i | x | 69*
CCN1C(=O)/C(=C/c2ccc(C)o2)N(C)C1=S | 1.5 | 3 | i | x | -4
Cc1ncsc1C(=O)N1N=C2/C(=C/c3ccccc3)CCCC2C1c1ccccc1 (stereo unspecified) | -0.8 | 99* | i | x | 71*
CNc1ccccc1C(C)(C)c1cc(-c2cc(C)cc(C)c2)no1 | -0.66 | 0 | i | x | 57
COc1ccccc1NC(=O)N1CCc2[nH]c3ccc(Cl)cc3c2C1 | 0.37 | 95* | i | -4 | 47
COc1cccc2cc(-c3nc4ccccc4o3)c(=O)oc12 | -0.45 | 58* | i | 23 | 18
Fc1ccccc1Nc1nc(NCc2ccco2)nc(N2CCOCC2)n1 | -0.26 | 28 | i | 5 | -5
Cc1onc(-c2c(F)cccc2Cl)c1C(=O)N1CCOC12CCCCC2 | -0.19 | -8 | i | x | -23
O=C(Cn1c(=O)n(-c2ccccc2)c(=O)c2sccc21)NCc1ccccc1 | 1.4 | 0 | i | 13 | -7
O=C(NN(c1ccccc1)c1ccccc1)c1ccc([N+](=O)[O-])o1 | -0.56 | 85* | i | x | -5
CCC(C)NCC(=O)Nc1cc(S(=O)(=O)N(CC)c2ccccc2)ccc1Cl (stereo unspecified) | -0.63 | 64* | i | -108 | 3
C=CCC1C=C(C)CC(CC=C)N1 (stereo unspecified) | 2.8 | -2 | i | -21 | -11
O=c1c(Cc2ccc(F)cc2)c(O)ccn1CCCN1CCOCC1 | -0.32 | -6 | i | 15 | 4
COC(=O)[C@@]1(Cc2ccc(F)cc2)[C@H]2c3cc(C(=O)N4CCCC4)n(CCc4ccccn4)c3C[C@H]2CN1C(=O)c1ccccc1 | -0.6 | 99* | i | -30 | 20
Cc1onc(-c2ccccc2)c1C(=O)Nc1ccc(S(=O)(=O)N2CCCCC2)cc1 | -0.24 | 9 | x | x | -13
COc1ccccc1NC(=S)NCCc1ccc(Cl)cc1 | -0.74 | 15 | i | 35 | -1
COc1ccc(CC(=O)NNC(=O)c2c(-c3ccccc3Cl)noc2C)cc1OC | 0.03 | x | x | x | x
CCCCCCc1cc2cc(C(=O)Nc3ccc(OC)cc3)c(=O)oc2cc1O | -4.1 | 19 | + | 20 | -11
SMILES | Insulin prom up | L major viab | Autophagy mod | INS promoter inh | WT yeast gro inh
COc1ccc2nc(SCC(=O)N3CCCCC3)c(C#N)cc2c1 | 0.61 | 58* | i | 21 | -8
Cc1ccc(-c2nc(NCCN3CCOCC3)c3ccccc3n2)cc1 | 0.12 | 81* | i | x | 4
NC(N)=N/N=C/c1ccc(OCc2ccccc2)cc1 | -0.4 | 101* | i | 7 | 19
COc1cccc(CN2CCN(Cc3cccc4nonc34)CC2CCO)c1 (stereo unspecified) | 0.27 | 3 | i | x | -2
O=C(CSc1nc2ccc(Cl)cc2[nH]1)N1CCN(C(=O)c2ccco2)CC1 | -1.2 | -2 | i | x | 1
COc1ccc(C(C)(C)C)cc1S(=O)(=O)N1CCN(C)CC1 | x | 3 | i | 54 | 11
CCCc1nnc(NC(=O)c2c(O)c3cccc4c3n(c2=O)CCC4)s1 | -0.49 | x | x | x | x
CC1(C)CC2CC(C)(CN2S(=O)(=O)c2ccc(C(=O)Nc3cccc(S(=O)(=O)N4CCOCC4)c3)cc2)C1 (stereo unspecified) | 0.7 | 99* | i | 40 | 1
Cc1[nH]n(C(C)(C)C)c(=O)c1Sc1ccc(Cl)cc1 | -0.33 | 25 | i | x | 61*
CCCCNC(=S)N(C)/N=C/c1c(F)c(F)c(F)c(F)c1F | -0.06 | -2 | i | 0 | 60*
CCOc1ccc(N/C(N)=N/c2nc(CSc3nnnn3-c3ccccc3)cc(=O)[nH]2)cc1 | -0.15 | x | x | x | x
